Common to all, as to assay: yeast three-hybrid, YBZ-1, SC-Leu-His + 0.5 mM 3-AT, 4 days
Conditions in all cases: tags: N-Gal4 AD-HA kept; label: inside an RPR1-promoter hybrid RNA with tandem MS2 sites; ssRNA

One assay addresses PUM1 PUF domain R3-CNE (Homo sapiens, UniProt Q14671 828-1176, R936N;Q939E). In outline:
(§1)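 Each repeat of the Pumilio-1 PUF domain was randomized at its three base-contacting residues, and these libraries were co-expressed from a centromeric plasmid with matching RNA elements in strain YBZ-1. After four days on SC-Leu (input) or SC-Leu-His + 0.5 mM 3-AT (selection), the repeat regions were PCR-amplified and Illumina-sequenced. The interaction score compares variant frequency between input and selection as a log change, computed in log2 with a pseudocount of 1 for absent variants.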

Another assay concerns the target PUM1 PUF domain R3-TQE (Homo sapiens, UniProt Q14671 828-1176, C935T;R936Q;Q939E). In outline: as §1
Another assay addresses PUM1 PUF domain R1-KFL (Homo sapiens, UniProt Q14671 828-1176, S863K;R864F;Q867L). Summed up: as §1
Another assay has as its target PUM1 PUF domain R8-IYR (Homo sapiens, UniProt Q14671 828-1176, N1122I;Q1126R). Summed up:
as §1

Another assay concerns the target PUM1 PUF domain R8-PFR (Homo sapiens, UniProt Q14671 828-1176, N1122P;Y1123F;Q1126R). In outline: as §1
A further assay addresses PUM1 PUF domain R5-SQK (Homo sapiens, UniProt Q14671 828-1176, C1007S;R1008Q;Q1011K). Summed up: as §1
The next assay addresses PUM1 PUF domain R4-LRC (Homo sapiens, UniProt Q14671 828-1176, N971L;H972R;Q975C). In outline: as §1
The target in the next assay is PUM1 PUF domain R5-RFC (Homo sapiens, UniProt Q14671 828-1176, C1007R;R1008F;Q1011C). In outline:
as §1

In a further assay the target is T1, PUM1 PUF domain R6-RFV (Homo sapiens, UniProt Q14671 828-1176, N1043R;Y1044F;Q1047V).
T1 sequence: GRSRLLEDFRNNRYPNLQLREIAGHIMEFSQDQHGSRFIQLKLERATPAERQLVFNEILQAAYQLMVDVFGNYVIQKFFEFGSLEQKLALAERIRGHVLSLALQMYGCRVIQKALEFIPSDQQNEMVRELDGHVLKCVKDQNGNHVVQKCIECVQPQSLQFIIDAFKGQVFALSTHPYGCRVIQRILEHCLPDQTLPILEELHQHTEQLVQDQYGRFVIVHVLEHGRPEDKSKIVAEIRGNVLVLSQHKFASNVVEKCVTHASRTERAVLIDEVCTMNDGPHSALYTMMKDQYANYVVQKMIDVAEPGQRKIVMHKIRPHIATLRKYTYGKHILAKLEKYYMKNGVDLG
In outline:
as §1

A further assay addresses PUM1 PUF domain R4-PFG (Homo sapiens, UniProt Q14671 828-1176, N971P;H972F;Q975G). In outline:
as §1

The next assay concerns the target T2, PUM1 PUF domain R6-QYV (Homo sapiens, UniProt Q14671 828-1176, N1043Q;Q1047V).
T2 sequence: T1 sequence with R216Q, F217Y
In outline:
as §1

The target in another assay is T3, PUM1 PUF domain R6-KYL (Homo sapiens, UniProt Q14671 828-1176, N1043K;Q1047L).
T3 sequence: T1 sequence with R216K, F217Y, V220L
In outline:
as §1

The target of the next assay is T4, PUM1 PUF domain R6-IWG (Homo sapiens, UniProt Q14671 828-1176, N1043I;Y1044W;Q1047G).
T4 sequence: T1 sequence with R216I, F217W, V220G
Summed up:
as §1

For another assay, the target named is PUM1 PUF domain R7-CSR (Homo sapiens, UniProt Q14671 828-1176, S1079C;N1080S;E1083R). In outline:
as §1

A further assay has as its target PUM1 PUF domain R4-EYR (Homo sapiens, UniProt Q14671 828-1176, N971E;H972Y;Q975R). In outline:
as §1

The next assay addresses PUM1 PUF domain R5-KRH (Homo sapiens, UniProt Q14671 828-1176, C1007K;Q1011H). Summed up: as §1
Another assay deals with PUM1 PUF domain R5-KDK (Homo sapiens, UniProt Q14671 828-1176, C1007K;R1008D;Q1011K). Summed up:
as §1

A further assay deals with T5, PUM1 PUF domain R6-IFG (Homo sapiens, UniProt Q14671 828-1176, N1043I;Y1044F;Q1047G).
T5 sequence: T1 sequence with R216I, V220G
Summed up:
as §1

The target of the next assay is PUM1 PUF domain R7-RSC (Homo sapiens, UniProt Q14671 828-1176, S1079R;N1080S;E1083C). In outline: as §1
The target in a further assay is PUM1 PUF domain R7-GCR (Homo sapiens, UniProt Q14671 828-1176, S1079G;N1080C;E1083R). Summed up: as §1

Changes are numbered by the printed parent chain.

Take “GGCUAGAACUAGUGGAUCCCCCGGCGCCCGGCGGCUCGAGCCCGGGUAAGUGUAAGUAGUCUGCAUGCCGCCGGGCGCCAUGCCUGCAGGUCGACUCUAGAAAACAUG”: the binding signal with PUM1 PUF domain R3-CNE was 3.08 log2 enrichment (interaction score); with PUM1 PUF domain R3-TQE it was 2.29 log2 enrichment (interaction score).

Regarding “GGCUAGAACUAGUGGAUCCCCCGGCGCCCGGCGGCUCGAGCCCGGGUAAGUGUAAAUUGUCUGCAUGCCGCCGGGCGCCAUGCCUGCAGGUCGACUCUAGAAAACAUG”, the binding signal with PUM1 PUF domain R1-KFL was 2.99 log2 enrichment (interaction score).

Turning to “GGCUAGAACUAGUGGAUCCCCCGGCGCCCGGCGGCUCGAGCCCGGGUAAGCGUAAAUAGUCUGCAUGCCGCCGGGCGCCAUGCCUGCAGGUCGACUCUAGAAAACAUG”, the results for the binding signal with PUM1 PUF domain R8-IYR and with PUM1 PUF domain R8-PFR were 6.47 log2 enrichment (interaction score) and 5.6 log2 enrichment (interaction score), respectively.

On to “GGCUAGAACUAGUGGAUCCCCCGGCGCCCGGCGGCUCGAGCCCGGGUAAGUGUUAAUAGUCUGCAUGCCGCCGGGCGCCAUGCCUGCAGGUCGACUCUAGAAAACAUG”, for which the binding signal with PUM1 PUF domain R5-SQK was 2.21 log2 enrichment (interaction score).

Regarding “GGCUAGAACUAGUGGAUCCCCCGGCGCCCGGCGGCUCGAGCCCGGGUAAGUGUAAAUAGUCUGCAUGCCGCCGGGCGCCAUGCCUGCAGGUCGACUCUAGAAAACAUG”, the binding signal was 4.01 log2 enrichment (interaction score) in the assay with PUM1 PUF domain R4-LRC; 4.7 log2 enrichment (interaction score) in the assay with PUM1 PUF domain R8-IYR; 3.35 log2 enrichment (interaction score) with PUM1 PUF domain R5-RFC; 3.56 log2 enrichment (interaction score) with PUM1 PUF domain R6-RFV; 2.27 log2 enrichment (interaction score) in the assay with PUM1 PUF domain R3-CNE; 6.55 log2 enrichment (interaction score) with PUM1 PUF domain R4-PFG. Also, the binding signal was 3.82 log2 enrichment (interaction score) with PUM1 PUF domain R8-PFR, 3.63 log2 enrichment (interaction score) with PUM1 PUF domain R6-QYV, 5.29 log2 enrichment (interaction score) in the assay with PUM1 PUF domain R6-KYL and 3.59 log2 enrichment (interaction score) with PUM1 PUF domain R6-IWG.

As to “GGCUAGAACUAGUGGAUCCCCCGGCGCCCGGCGGCUCGAGCCCGGGUAAGUUUAAAUAGUCUGCAUGCCGCCGGGCGCCAUGCCUGCAGGUCGACUCUAGAAAACAUG”, the binding signal in the assay with PUM1 PUF domain R7-CSR was 3.61 log2 enrichment (interaction score).

Take “GGCUAGAACUAGUGGAUCCCCCGGCGCCCGGCGGCUCGAGCCCGGGUAAGUGUACAUAGUCUGCAUGCCGCCGGGCGCCAUGCCUGCAGGUCGACUCUAGAAAACAUG”: the binding signal is 6.74 log2 enrichment (interaction score) in the assay with PUM1 PUF domain R4-PFG and 1.63 log2 enrichment (interaction score) in the assay with PUM1 PUF domain R4-EYR.

With “GGCUAGAACUAGUGGAUCCCCCGGCGCCCGGCGGCUCGAGCCCGGGUAAGUGUCAAUAGUCUGCAUGCCGCCGGGCGCCAUGCCUGCAGGUCGACUCUAGAAAACAUG”, the binding signal was 4.38 log2 enrichment (interaction score) with PUM1 PUF domain R5-KRH, 5.11 log2 enrichment (interaction score) in the assay with PUM1 PUF domain R5-RFC and 2.95 log2 enrichment (interaction score) with PUM1 PUF domain R5-KDK.

For “GGCUAGAACUAGUGGAUCCCCCGGCGCCCGGCGGCUCGAGCCCGGGUAAGUGUAUAUAGUCUGCAUGCCGCCGGGCGCCAUGCCUGCAGGUCGACUCUAGAAAACAUG”, the binding signal with PUM1 PUF domain R4-PFG is 7.12 log2 enrichment (interaction score); with PUM1 PUF domain R4-EYR, 3.63 log2 enrichment (interaction score).

On to “GGCUAGAACUAGUGGAUCCCCCGGCGCCCGGCGGCUCGAGCCCGGGUAAGUGAAAAUAGUCUGCAUGCCGCCGGGCGCCAUGCCUGCAGGUCGACUCUAGAAAACAUG”, for which the values for the binding signal in the assay with PUM1 PUF domain R6-IFG and in the assay with PUM1 PUF domain R6-IWG were 4.32 log2 enrichment (interaction score) and 1.15 log2 enrichment (interaction score), respectively.

For “GGCUAGAACUAGUGGAUCCCCCGGCGCCCGGCGGCUCGAGCCCGGGUAAGUGUAAAUCGUCUGCAUGCCGCCGGGCGCCAUGCCUGCAGGUCGACUCUAGAAAACAUG”, in the assay with PUM1 PUF domain R1-KFL, the binding signal is 4.43 log2 enrichment (interaction score).

Consider “GGCUAGAACUAGUGGAUCCCCCGGCGCCCGGCGGCUCGAGCCCGGGUAAGUCUAAAUAGUCUGCAUGCCGCCGGGCGCCAUGCCUGCAGGUCGACUCUAGAAAACAUG”, for which the binding signal with PUM1 PUF domain R7-RSC is 2.75 log2 enrichment (interaction score); with PUM1 PUF domain R7-GCR, 5.49 log2 enrichment (interaction score).

(Values after publication PMC8384837, “Expanding the binding specificity for RNA recognition by a PUF domain”.)
